Data as given in PubChem BioAssay (EPA / NIEHS).
Inconclusive results are not listed. Active and inactive are the calls of the source. The calls were made as follows, unless noted: active = hit-call score of the fitted dose curve at least 0.9, where 1 is the maximum; inactive = score below 0.9.

What was measured:
[1] = biological target: Glucocorticoid receptor (Homo sapiens) (UniProt P04150); experiment: ATG_GR_TRANS: Attagene TRANS-FACTORIAL HepG2 Assay for human Glucocorticoid Receptor (GR) (AID 2282978; active = hit-call score of the fitted dose curve at least 0.9, where 1 is the maximum;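 also: activators score as hits since higher reporter transcript over DMSO is fitted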); conditions: HepG2 Attagene TRANS GR reporter, mRNA transcription
Glucocorticoid receptor (Homo sapiens), sequence (P04150 whole entry, looked up, the tested form may be a part): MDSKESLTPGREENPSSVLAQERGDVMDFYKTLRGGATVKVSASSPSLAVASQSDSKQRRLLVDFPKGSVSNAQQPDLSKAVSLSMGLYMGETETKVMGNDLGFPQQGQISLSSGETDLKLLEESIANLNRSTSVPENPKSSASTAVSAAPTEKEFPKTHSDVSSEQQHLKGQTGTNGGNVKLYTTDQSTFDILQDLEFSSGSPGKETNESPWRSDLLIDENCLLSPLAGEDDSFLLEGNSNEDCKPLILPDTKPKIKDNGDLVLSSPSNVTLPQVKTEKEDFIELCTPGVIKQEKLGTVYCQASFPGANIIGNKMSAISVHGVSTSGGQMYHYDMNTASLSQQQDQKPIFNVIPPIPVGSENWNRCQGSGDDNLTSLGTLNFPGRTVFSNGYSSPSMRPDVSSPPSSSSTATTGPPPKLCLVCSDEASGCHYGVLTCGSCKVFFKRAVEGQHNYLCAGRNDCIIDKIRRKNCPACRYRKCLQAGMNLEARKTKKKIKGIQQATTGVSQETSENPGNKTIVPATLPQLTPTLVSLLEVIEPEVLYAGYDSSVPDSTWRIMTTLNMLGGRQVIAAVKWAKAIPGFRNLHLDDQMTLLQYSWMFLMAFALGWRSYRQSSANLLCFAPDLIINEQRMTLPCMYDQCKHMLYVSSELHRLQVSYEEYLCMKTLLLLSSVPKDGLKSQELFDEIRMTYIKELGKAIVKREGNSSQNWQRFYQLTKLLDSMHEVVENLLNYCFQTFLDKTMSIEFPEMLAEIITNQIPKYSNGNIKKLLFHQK
Method in brief: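 Fluorescent capillary-electrophoresis quantitation of reporter mRNA is the readout, taken 24 h after dosing human HepG2 cells carrying transiently transfected GAL4-UAS reporter units activated by chimeric NR-GAL4 fusions; activity scored as induction over DMSO.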

[2] = biological target: Bile acid receptor (Homo sapiens) (UniProt Q96RI1); experiment: ATG_FXR_TRANS: Attagene TRANS-FACTORIAL HepG2 Assay for Farnesoid X Receptor (FXR) (AID 2282979; active = hit-call score of the fitted dose curve at least 0.9, where 1 is the maximum;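 also: hits raise reporter mRNA above DMSO so AC50 marks FXR activation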); conditions: HepG2 Attagene TRANS FXR-GAL4 reporter transcription
Bile acid receptor (Homo sapiens), sequence (Q96RI1 whole entry, looked up, the tested form may be a part): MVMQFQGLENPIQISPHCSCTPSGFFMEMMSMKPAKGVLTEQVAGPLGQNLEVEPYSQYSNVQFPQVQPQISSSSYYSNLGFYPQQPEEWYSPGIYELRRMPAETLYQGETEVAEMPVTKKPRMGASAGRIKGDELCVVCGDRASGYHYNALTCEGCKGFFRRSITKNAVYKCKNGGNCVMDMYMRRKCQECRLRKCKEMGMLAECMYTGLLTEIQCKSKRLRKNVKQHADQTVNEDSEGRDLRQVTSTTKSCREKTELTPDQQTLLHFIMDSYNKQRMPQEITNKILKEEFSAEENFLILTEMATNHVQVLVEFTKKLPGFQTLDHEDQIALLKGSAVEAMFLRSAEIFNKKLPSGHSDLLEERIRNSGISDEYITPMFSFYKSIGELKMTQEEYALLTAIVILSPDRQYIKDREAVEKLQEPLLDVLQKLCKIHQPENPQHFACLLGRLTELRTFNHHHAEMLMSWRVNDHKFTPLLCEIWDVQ
Method in brief: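 Transient transfection of HepG2 with multiplexed GAL4-UAS reporter units; exogenous FXR-GAL4 chimera. Dose 24 h → TriZol RNA → oligo(dT) RT → PCR, 6-FAM primer extension, HpaI cut → CE. Gain vs DMSO.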

[3] = biological target: Oxysterols receptor LXR-alpha (Homo sapiens) (UniProt Q13133); experiment: ATG_LXRa_TRANS: Attagene TRANS-FACTORIAL HepG2 Assay for human Liver X Receptor alpha (LXRa) (AID 2282980; active = hit-call score of the fitted dose curve at least 0.9, where 1 is the maximum); conditions: HepG2 Attagene TRANS reporter, LXRa transactivation
Oxysterols receptor LXR-alpha (Homo sapiens), sequence (Q13133 whole entry, looked up, the tested form may be a part): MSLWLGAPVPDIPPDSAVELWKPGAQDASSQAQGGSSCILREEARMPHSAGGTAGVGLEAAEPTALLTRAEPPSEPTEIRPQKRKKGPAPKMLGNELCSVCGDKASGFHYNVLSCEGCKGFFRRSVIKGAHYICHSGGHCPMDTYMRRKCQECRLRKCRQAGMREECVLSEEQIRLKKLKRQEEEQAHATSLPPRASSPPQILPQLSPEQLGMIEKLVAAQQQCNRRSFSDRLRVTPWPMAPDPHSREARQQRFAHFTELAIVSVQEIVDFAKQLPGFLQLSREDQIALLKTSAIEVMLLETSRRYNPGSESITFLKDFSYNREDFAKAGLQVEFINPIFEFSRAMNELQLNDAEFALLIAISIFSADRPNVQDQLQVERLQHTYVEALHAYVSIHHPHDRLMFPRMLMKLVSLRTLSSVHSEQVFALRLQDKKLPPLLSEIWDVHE
Method in brief: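 Transfect HepG2 with GAL4-UAS multiplex reporter constructs (TRANS format, chimeric receptor-GAL4); treat 24 h; extract RNA, reverse-transcribe, PCR-amplify, FAM-label, HpaI-digest; resolve fragments by capillary electrophoresis. Upward response vs DMSO.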

[4] = biological target: Oxysterols receptor LXR-beta (Homo sapiens) (UniProt P55055); experiment: ATG_LXRb_TRANS: Attagene TRANS-FACTORIAL HepG2 Assay for human Liver X Receptor beta (LXRb) (AID 2282981; active = hit-call score of the fitted dose curve at least 0.9, where 1 is the maximum); conditions: HepG2 Attagene TRANS GAL4-LXRb reporter, mRNA
Oxysterols receptor LXR-beta (Homo sapiens), sequence (P55055 whole entry, looked up, the tested form may be a part): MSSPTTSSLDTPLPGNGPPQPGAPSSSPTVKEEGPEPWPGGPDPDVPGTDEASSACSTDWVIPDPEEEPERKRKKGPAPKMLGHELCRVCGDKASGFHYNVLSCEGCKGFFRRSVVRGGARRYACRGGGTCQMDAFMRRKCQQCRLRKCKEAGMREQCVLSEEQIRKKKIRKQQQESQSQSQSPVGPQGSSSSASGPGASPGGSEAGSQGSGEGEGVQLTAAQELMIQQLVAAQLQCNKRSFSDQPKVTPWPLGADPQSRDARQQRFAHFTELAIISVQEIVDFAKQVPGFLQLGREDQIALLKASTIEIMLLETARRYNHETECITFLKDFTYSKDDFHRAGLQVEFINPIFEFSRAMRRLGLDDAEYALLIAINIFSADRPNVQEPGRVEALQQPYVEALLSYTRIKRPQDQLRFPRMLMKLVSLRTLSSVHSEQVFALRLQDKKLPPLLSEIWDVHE
Method in brief: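 Liver-derived HepG2 cells transfected with Gal4-responsive reporters were dosed for 24 h. Activation was scored as rise in reporter mRNA, by RT-PCR and capillary electrophoresis, above DMSO baseline.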

[5] = ATG_M_06_TRANS: Attagene TRANS-FACTORIAL HepG2 Assay for M06 Transcription Factor (Internal Marker) (AID 2282983; active = hit-call score of the fitted dose curve at least 0.9, where 1 is the maximum); conditions: HepG2 Attagene TRANS M06 internal marker reporter
Method in brief: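 Background control endpoint: reporter mRNA from transiently transfected HepG2 after 24 h dosing, detected by RT-PCR with capillary electrophoresis fluorescence. Analysed for gain versus DMSO.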

[6] = ATG_M_32_TRANS: Attagene TRANS-FACTORIAL HepG2 Assay for M32 Transcription Factor (Internal Marker) (AID 2282984; active = hit-call score of the fitted dose curve at least 0.9, where 1 is the maximum); conditions: HepG2 Attagene TRANS M32 internal marker reporter
Method in brief: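 Fluorescence-detected mRNA induction, HepG2 liver cells, 24 h after dosing. Multiple GAL4-UAS reporter units introduced by transient transfection; background-control endpoint analysed for gain of signal against DMSO.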

[7] = biological target: Nuclear receptor subfamily 4 group A member 2 (Homo sapiens) (UniProt P43354); experiment: ATG_NURR1_TRANS: Attagene TRANS-FACTORIAL HepG2 Assay for human Nuclear Receptor Related Protein 1 (NURR1) (AID 2282985; active = hit-call score of the fitted dose curve at least 0.9, where 1 is the maximum); conditions: HepG2 Attagene TRANS reporter, mRNA readout
Nuclear receptor subfamily 4 group A member 2 (Homo sapiens), sequence (P43354 whole entry, looked up, the tested form may be a part): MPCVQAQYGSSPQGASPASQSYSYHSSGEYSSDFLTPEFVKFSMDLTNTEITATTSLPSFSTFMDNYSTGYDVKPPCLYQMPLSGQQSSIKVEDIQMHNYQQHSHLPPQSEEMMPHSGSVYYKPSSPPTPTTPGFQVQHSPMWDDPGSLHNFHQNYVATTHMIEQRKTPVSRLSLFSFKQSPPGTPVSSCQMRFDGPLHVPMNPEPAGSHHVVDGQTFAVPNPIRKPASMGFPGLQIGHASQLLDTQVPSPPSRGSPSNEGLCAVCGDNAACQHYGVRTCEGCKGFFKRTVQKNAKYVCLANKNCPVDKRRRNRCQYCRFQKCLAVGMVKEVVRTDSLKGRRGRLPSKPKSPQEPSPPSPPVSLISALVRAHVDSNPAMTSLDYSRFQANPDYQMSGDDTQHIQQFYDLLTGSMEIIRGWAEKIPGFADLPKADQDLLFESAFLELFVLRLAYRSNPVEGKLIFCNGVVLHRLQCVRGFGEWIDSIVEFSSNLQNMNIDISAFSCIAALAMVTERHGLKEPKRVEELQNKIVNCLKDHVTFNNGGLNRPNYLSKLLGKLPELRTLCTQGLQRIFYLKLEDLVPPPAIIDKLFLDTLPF
Method in brief: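 Chimeric NR-Gal4 proteins were expressed in human HepG2 cells bearing GAL4-UAS reporter units, and induced reporter mRNA was quantified 24 h post-dosing by RT-PCR and capillary electrophoresis.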

[8] = biological target: Transcriptional activator Myb (Homo sapiens) (UniProt P10242); experiment: ATG_Myb_CIS: Attagene CIS-FACTORIAL HepG2 Assay for human Myeloblastosis (Myb) Proto-Oncogene Transcription Factor (AID 2282986); conditions: HepG2 Attagene CIS-FACTORIAL Myb reporter transcription; actives raise or lower the signal
Transcriptional activator Myb (Homo sapiens), sequence (P10242 whole entry, looked up): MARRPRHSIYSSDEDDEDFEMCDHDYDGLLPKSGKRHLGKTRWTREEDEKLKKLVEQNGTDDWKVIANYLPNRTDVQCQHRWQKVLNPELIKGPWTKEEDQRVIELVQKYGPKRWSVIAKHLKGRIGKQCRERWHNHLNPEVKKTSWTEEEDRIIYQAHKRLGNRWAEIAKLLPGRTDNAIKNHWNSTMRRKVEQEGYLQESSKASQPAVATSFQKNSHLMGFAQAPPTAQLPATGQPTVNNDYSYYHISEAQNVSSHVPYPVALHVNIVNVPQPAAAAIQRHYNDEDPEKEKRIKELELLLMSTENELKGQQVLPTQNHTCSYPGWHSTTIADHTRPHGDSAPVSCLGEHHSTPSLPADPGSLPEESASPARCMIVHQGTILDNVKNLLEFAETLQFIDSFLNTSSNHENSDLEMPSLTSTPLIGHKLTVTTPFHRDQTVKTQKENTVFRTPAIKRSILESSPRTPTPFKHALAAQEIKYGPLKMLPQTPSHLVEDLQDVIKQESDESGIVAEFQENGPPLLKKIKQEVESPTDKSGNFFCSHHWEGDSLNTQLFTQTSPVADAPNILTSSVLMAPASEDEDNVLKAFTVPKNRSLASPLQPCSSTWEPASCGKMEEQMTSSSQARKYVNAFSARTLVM
Method in brief: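 Reporter transcript levels, quantified by fluorescent RT-PCR and capillary electrophoresis, serve as the read-out. Transfected HepG2 cells carrying cis-promoter reporter units are dosed for 24 hours, and curves are fitted bidirectionally against DMSO controls.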

[9] = biological target: Nuclear respiratory factor 1 (Homo sapiens) (UniProt Q16656); experiment: ATG_NRF1_CIS: Attagene CIS-FACTORIAL HepG2 Assay for human Nuclear Respiratory Factor 1 (NRF1) Orphan Gene (AID 2282987); conditions: HepG2 NRF1 cis-element reporter, Attagene multiplex; actives raise or lower the signal
Nuclear respiratory factor 1 (Homo sapiens), sequence (Q16656 whole entry, looked up): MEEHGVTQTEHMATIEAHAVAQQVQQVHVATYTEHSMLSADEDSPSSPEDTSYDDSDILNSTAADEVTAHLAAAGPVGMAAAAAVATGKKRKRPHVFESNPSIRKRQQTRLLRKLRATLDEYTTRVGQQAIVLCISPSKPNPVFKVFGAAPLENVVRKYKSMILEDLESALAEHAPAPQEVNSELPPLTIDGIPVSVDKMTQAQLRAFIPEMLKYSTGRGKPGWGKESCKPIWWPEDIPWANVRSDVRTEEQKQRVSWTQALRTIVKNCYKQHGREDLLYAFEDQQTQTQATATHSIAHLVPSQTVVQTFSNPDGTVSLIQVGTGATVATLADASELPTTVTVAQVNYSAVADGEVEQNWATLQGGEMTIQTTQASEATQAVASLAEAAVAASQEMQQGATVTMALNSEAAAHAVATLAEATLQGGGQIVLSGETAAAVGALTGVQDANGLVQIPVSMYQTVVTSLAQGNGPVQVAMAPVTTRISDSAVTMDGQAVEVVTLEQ
Method in brief: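 Multiplexed cis-reporter assay, HepG2 cells, 24 h treatment. Total RNA → oligo(dT) RT → PCR with reporter-specific primers → 6-FAM primer extension → HpaI cut → CE. Bidirectional fit vs DMSO.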

[10] = ATG_NFI_CIS: Attagene CIS-FACTORIAL HepG2 Assay for human Nuclear Factor I (NFI) (AID 2282989); conditions: HepG2 cis-regulatory reporter, NFI response element transcription; actives raise or lower the signal
Method in brief: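 HepG2 cells transiently transfected with cis-element-driven multiplexed reporter transcription units, dosed for 24 h. Reporter mRNA quantified by RT-PCR, fluorescent labelling, HpaI digestion and capillary electrophoresis; bidirectional fit versus DMSO baseline.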

[11] = biological target: Myc proto-oncogene protein (Homo sapiens) (UniProt P01106); experiment: ATG_Myc_CIS: Attagene CIS-FACTORIAL HepG2 Assay for human Myelocytomatosis (Myc) Proto-Oncogene Transcription Factor (AID 2282990); conditions: HepG2, Attagene cis-reporter transcription factor activity; actives raise or lower the signal
Myc proto-oncogene protein (Homo sapiens), sequence (P01106 whole entry, looked up): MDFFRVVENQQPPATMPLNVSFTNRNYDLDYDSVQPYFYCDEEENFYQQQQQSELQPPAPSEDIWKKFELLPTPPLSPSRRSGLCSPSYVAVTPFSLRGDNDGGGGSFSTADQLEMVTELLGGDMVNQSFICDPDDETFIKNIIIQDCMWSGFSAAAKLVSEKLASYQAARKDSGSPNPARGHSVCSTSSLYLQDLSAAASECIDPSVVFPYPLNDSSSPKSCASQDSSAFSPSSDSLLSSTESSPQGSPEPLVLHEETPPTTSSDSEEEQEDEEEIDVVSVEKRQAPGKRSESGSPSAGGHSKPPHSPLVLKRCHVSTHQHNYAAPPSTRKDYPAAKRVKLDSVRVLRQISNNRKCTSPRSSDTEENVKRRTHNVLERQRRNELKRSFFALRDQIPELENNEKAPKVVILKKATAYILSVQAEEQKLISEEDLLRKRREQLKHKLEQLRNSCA
Method in brief: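 Multiplexed cis-reporter transcription in HepG2 cells after 24 h chemical treatment. Reporter mRNA measured by RT-PCR and capillary electrophoresis fluorescence; activity fitted bidirectionally against DMSO control.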

[12] = ATG_NRF2_ARE_CIS: Attagene CIS-FACTORIAL HepG2 Assay for human Nuclear Factor Erythroid 2 Related Factor 2 (NFR2) response to Antioxidant Response Elements (ARE) (AID 2282992); conditions: HepG2 Attagene ARE/NRF2 reporter, transcription factor activity; actives raise or lower the signal
Method in brief: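 Using transiently transfected HepG2 cells exposed for 24 h, reporter mRNA levels were determined by RT-PCR with fluorescent primer extension and capillary electrophoresis, analysed for gain or loss of signal against DMSO.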

[13] = ATG_Oct_MLP_CIS: Attagene CIS-FACTORIAL HepG2 Assay for human Octamer-Binding Transcription Factor (Oct) (AID 2282993); conditions: HepG2 Attagene cis-factorial Oct reporter, mRNA; actives raise or lower the signal
Method in brief: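 HepG2 cells transiently transfected with cis-promoter-driven multiplexed reporter transcription units, dosed for 24 h. Reporter mRNA quantified by RT-PCR, fluorescent labelling, HpaI digestion and capillary electrophoresis; bidirectional fits versus DMSO baseline.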

[14] = biological target: Cellular tumor antigen p53 (Homo sapiens) (UniProt P04637); experiment: ATG_p53_CIS: Attagene CIS-FACTORIAL HepG2 Assay for human p53 Transcription Factor (AID 2282994); conditions: HepG2 p53 cis-element reporter, Attagene mRNA; actives raise or lower the signal
Cellular tumor antigen p53 (Homo sapiens), sequence (P04637 whole entry, looked up, the tested form may be a part): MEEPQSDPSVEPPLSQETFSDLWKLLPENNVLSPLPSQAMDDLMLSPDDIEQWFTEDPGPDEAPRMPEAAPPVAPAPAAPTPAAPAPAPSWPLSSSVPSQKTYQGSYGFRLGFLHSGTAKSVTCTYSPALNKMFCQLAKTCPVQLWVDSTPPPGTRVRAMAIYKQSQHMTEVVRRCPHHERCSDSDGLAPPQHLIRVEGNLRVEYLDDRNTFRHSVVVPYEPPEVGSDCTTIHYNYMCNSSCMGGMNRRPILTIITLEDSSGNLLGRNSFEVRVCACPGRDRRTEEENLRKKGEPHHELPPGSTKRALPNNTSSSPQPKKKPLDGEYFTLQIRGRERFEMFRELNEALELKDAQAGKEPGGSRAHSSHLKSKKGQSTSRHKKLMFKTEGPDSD
Method in brief: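 In HepG2 cells, reporter transcription units under cis-regulatory promoters were transiently introduced. Following 24 h treatment, RNA was processed to labelled, digested cDNA fragments read by capillary electrophoresis; fitting was bidirectional versus DMSO.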

[15] = ATG_NF_kB_CIS: Attagene CIS-FACTORIAL HepG2 Assay for human Nuclear Factor Kappa B (NF-kB) (AID 2282991); conditions: HepG2 Attagene cis-factorial NF-kB reporter mRNA; actives raise or lower the signal
Method in brief: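 Transient MRTU transfection of human HepG2 liver cells → 24 h chemical exposure → total RNA, oligo(dT) RT → PCR, 6-FAM primer extension, HpaI digest 2 h 37 C → CE fragment analysis. Bidirectional fitting, DMSO negative control.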

[16] = BSK_3C_TissueFactor: BioMAP Diversity Plus: 3C Assay for Tissue Factor Biomarker Activity (AID 2282997); conditions: BioMAP 3C HUVEC, tissue factor biomarker readout; actives raise or lower the signal
Method in brief: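 After a 24 h chemical exposure of primary human umbilical vein endothelial cells, Tissue Factor levels were quantified by ELISA.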

[17] = BSK_3C_uPAR: BioMAP Diversity Plus: 3C Assay for Urokinase-type plasminogen activator receptor (uPAR) Biomarker Activity (AID 2282998); conditions: BioMAP 3C HUVEC, uPAR biomarker ELISA; actives raise or lower the signal
Method in brief: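 Human umbilical vein endothelial primary cells were exposed to test chemical for 24 h. Cell-surface uPAR was then quantified by ELISA, and responses were fitted bidirectionally against DMSO as negative control and baseline.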

[18] = BSK_3C_VCAM1: BioMAP Diversity Plus: 3C Assay for Vascular cell adhesion molecule 1 (VCAM1) Biomarker Activity (AID 2282999); conditions: BioMAP 3C HUVEC, VCAM1 ELISA, cytokine-stimulated; actives raise or lower the signal
Method in brief: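 Vascular primary endothelium (human umbilical vein) was exposed to chemicals and assayed 24 h later. VCAM-1 levels came from ELISA, with DMSO serving as baseline for bidirectional fitting.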

[19] = BSK_4H_Eotaxin3: BioMAP Diversity Plus: 4H Assay for Eotaxin 3 Biomarker Activity (AID 2283000); conditions: primary human endothelial cells (HUVEC); actives raise or lower the signal
Method in brief: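 Chemicals were added to human umbilical vein endothelium cultures, and Eotaxin-3 was quantified by ELISA at 24 h. Values were derived by bidirectional fitting with DMSO serving as negative control and activity baseline.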

[20] = biological target: Hepatocyte nuclear factor 4-alpha (Homo sapiens) (UniProt P41235); experiment: ATG_HNF4a_TRANS: Attagene TRANS-FACTORIAL HepG2 Assay for human Hepatocyte Nuclear Factor 4 alpha (HNF4a) (AID 2282982; active = hit-call score of the fitted dose curve at least 0.9, where 1 is the maximum); conditions: HepG2 HNF4a transactivation reporter, mRNA readout
Method in brief: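 Using HepG2 liver cells transfected with GAL4-UAS reporter units, chemical-induced mRNA increases were assessed after 24 hours. Fluorescent RT-PCR fragments were separated by capillary electrophoresis and compared with DMSO negative controls.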

Measured: AC50

O=C1CCCCCCCCCCCCCCCO1
active: [12] 65.2 µM
inactive: [1] | [2] | [3] | [4] | [5] | [6] | [7] | [8] | [9] | [10] | [11] | [13] | [14]

CCCCCC/C=C\CCCCCCCC(=O)O
inactive: [1] | [2] | [5] | [7] | [8] | [9] | [10] | [11] | [15] | [13] | [14]
active: [12] 26.5 µM

Nc1ccc(Cl)cc1Cl
inactive: [1] | [2] | [4] | [5] | [6] | [7] | [8] | [9] | [10] | [11] | [15] | [13] | [14]

C=CC(=O)OCC(Br)CBr (centres undefined)
active: [10] 163 µM | [15] 56.6 µM | [12] 24.8 µM | [14] 165 µM | [16] 20 µM | [17] 34.2 µM | [18] 18.4 µM | [19] 20 µM
inactive: [1] | [2] | [6] | [7] | [8] | [9] | [11] | [13]

Nc1ccc(N=Nc2ccccc2)c(N)n1
active: [12] 15.3 µM | [13] 69.7 µM
inactive: [1] | [3] | [4] | [20] | [6] | [7] | [8] | [9] | [10] | [11] | [15]

C=CCOc1c(Br)cc(Br)cc1Br
active: [7] 43.4 µM | [16] 13.7 µM | [17] 5.76 µM | [18] 24.3 µM | [19] 29.3 µM
inactive: [1] | [2] | [4] | [5] | [6] | [8] | [9] | [10] | [11] | [15] | [13] | [14]

COC(F)(F)C(F)(C(F)(F)F)C(F)(F)F
inactive: [1] | [2] | [4] | [5] | [6] | [8] | [9] | [10] | [11] | [15] | [12] | [13]

C=C[C@](C)(O)CC[C@@H]1[C@@]2(C)CCCC(C)(C)[C@@H]2CC[C@@]1(C)O
active: [12] 6.58 µM
inactive: [1] | [2] | [3] | [5] | [6] | [7] | [8] | [9] | [10] | [11] | [15] | [13] | [14]

O=c1[nH]nc(-c2ccc([N+](=O)[O-])o2)o1
inactive: [1] | [3] | [4] | [20] | [5] | [6] | [8] | [9] | [10] | [11] | [15] | [14]
active: [12] 61.3 µM
